According to PubChem BioAssay (Tox21):
Several values for one entry are separate records, joined by “and”; a condition that tells them apart may be missing. Equal entries are not always repeated. Results filed as inconclusive are left out. Where a structure was tested more than once in an assay, its records may differ in their call. Activity calls are given as the source filed them. Unless noted, the call rests on the fitted dose curve; in most records, active means well fitted curve in the direction sought with a large enough effect in the repeat runs; inconclusive means weak or mixed curves; inactive means no such curve, though single readings can be large; an effect the other way counts as inactive or inconclusive.

Columns and labels:
[1] = qHTS RealTime-Glo MT Cell Viability Assay in HEK293 cells - 24 hour (AID 1224886); further: nearly all actives have a fitted effect of over 50% in size; further: potency means the concentration at half of the fitted maximal effect
How it was run: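 Tox21 10K qHTS, HEK293, 600 cells/well, RealTime-Glo reagent co-dispensed with cells; 5 h preincubation, compound by pintool, 37 C, luminescence at 0–40 h.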

[2] = qHTS RealTime-Glo MT Cell Viability Assay in HEK293 cells - 8 hour (AID 1224887); further: top concentration of the series differs between compounds; nearly all actives have a fitted effect of over 50% in size
How it was run: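 Luminescence, which tracks viable cell number through reduction of the prosubstrate to a NanoLuc substrate, was read over continuous 37 C culture. Cells (600/well) were premixed with reagent and rested 5 h before 23 nL of compound in DMSO was pinned.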

[3] = A CellTox Green Cytotoxicity Assay to monitor cytotoxicity in HEK293 cells - 16 hour (AID 1224888); further: nearly all actives have a fitted effect of over 35% in size
How it was run: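 Fluorescence from a DNA-binding dye excluded by viable cells was measured repeatedly in the same HEK293 wells (600 cells/well) during continuous compound exposure at 37 C. Each assay gives one read point: 0, 8, 16, 24, 32 or 40 h.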

[4] = qHTS RealTime-Glo MT Cell Viability Assay in HepG2 cells - 0 hour (AID 1224889); further: nearly all actives have a fitted effect of over 50% in size
How it was run: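 Cells + NanoLuc/prosubstrate dispensed (600 cells/well) → 5 h at 37 C/5% CO2 → compounds in DMSO transferred → 40 h incubation at 37 C, luminescence read at 0, 8, 16, 24, 32, 40 h.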

[5] = A CellTox Green Cytotoxicity Assay to monitor cytotoxicity in HepG2 cells - 8 hour (AID 1224890); further: nearly all actives have a fitted effect of over 45% in size; further: potency means the concentration at half of the fitted maximal effect
How it was run: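 Real-time cytotoxicity: fluorescence of a cell-impermeant cyanine dye binding DNA of dead HepG2 cells, measured repeatedly (0–40 h) during compound exposure at 37 C. Cells seeded 600/well with reagent, dosed after 5 h.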

[6] = qHTS assay to identify small molecule antagonists of the estrogen receptor alpha (ER-alpha) signaling pathway using the BG1 cell line in the presence of 0.1 nM 17-beta-estradiol - cell viability counter screen (AID 1259241); further: nearly all actives have a fitted effect of over 40% in size
How it was run: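 Live-cell protease activity (CellTiter-Fluor fluorescence, 30 min) was read in the same wells after VM7Luc4E2 cells had been exposed to compounds with 0.1 nM 17beta-estradiol for 22 hr at 37C.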

[7] = qHTS assay to identify small molecule antagonists of the androgen receptor (AR) signaling pathway using the MDA cell line in the presence of 0.5 nM R1881 - cell viability counter screen (AID 1259242); further: nearly all actives have a fitted effect of over 45% in size
How it was run: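 Live-cell protease activity was measured by CellTiter-Fluor fluorescence after 30 min. Before that, MDA-kb2 MMTV-luciferase cells had 16 hr at 37C without CO2, exposed to test compounds and 0.5 nM R1881 final.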

[8] = qHTS assay to identify small molecule HDAC inhibitors - cell viability counter screen (AID 1259365); further: series mostly up to about 92 µM; nearly all actives have a fitted effect of over 50% in size
How it was run: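 HCT-116 (wild type), 1,500 cells/well, overnight 37C/5% CO2; compound in DMSO 2hr; CellTiter-Glo 30min RT; luminescence read.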

[9] = qHTS assay to identify small molecule agonists of the sonic hedgehog signaling (Shh) pathway - cell viability counter screen (AID 1259366); further: nearly all actives have a fitted effect of over 50% in size; further: potency means the concentration at half of the fitted maximal effect
How it was run: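 CellTiter-Fluor fluorescence read-out, 1 hr at 37C, added after 23hr compound exposure. Cells: 3T3 Gli1-Luc, an NIH/3T3 clone with stably integrated Gli1-Luc reporter, plated 4hr before compound.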

[10] = qHTS assay to identify small molecule antagonists of the sonic hedgehog signaling (Shh) pathway - cell viability counter screen (AID 1259367); further: nearly all actives have a fitted effect of over 55% in size; further: potency means the concentration at half of the fitted maximal effect
How it was run: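 Viability was read by CellTiter-Fluor fluorescence in the same wells, reagent added 23 hr into compound treatment and incubated 1 hr at 37C. The 3T3 Gli1-Luc reporter cells (2,000/well) received conditioned medium after compound and ran 24 hr.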

[11] = qHTS assay to identify small molecule agonists of the sonic hedgehog signaling (Shh) pathway (AID 1259368; calls by dose curve;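 further: NIH/3T3-derived 3T3Gli1-Luc cells carrying a stable Gli1-driven firefly luciferase reporter; series mostly up to about 92 µM; nearly all actives have a fitted effect of over 15% in size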)
How it was run: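 Luminescence was read after 30 min at room temperature with luciferase reagent. Before that, 3T3Gli1-Luc cells (NIH/3T3 clone, stable Gli1-Luc reporter; 2,000/well) were exposed to compounds for 24 hr at 37C, 5% CO2, compounds being added 4 hr post-plating.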

[12] = qHTS assay to identify small molecule antagonists of the sonic hedgehog signaling (Shh) pathway (AID 1259369; calls by dose curve; further: nearly all actives have a fitted effect of over 45% in size; further: potency means the concentration at half of the fitted maximal effect)
How it was run: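 Antagonist mode: compound added to 3T3 Gli1-Luc cells followed by conditioned-medium stimulation, 24 h at 37 C, 5% CO2. Inhibition taken as loss of Gli1-driven luciferase luminescence.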

[13] = biological target: Estrogen receptor beta (Homo sapiens) (UniProt Q92731); test: qHTS assay to identify small molecule agonists of the estrogen receptor beta (ER-beta) signaling pathway (AID 1259377; active means well fitted activation curve with a large enough effect in the signal ratio in the repeat runs, not every such curve was filed as active; the % refers to the signal ratio; further: potency means the concentration at half of the fitted maximal effect)
Chain of Estrogen receptor beta (Homo sapiens) (Q92731 whole entry, looked up): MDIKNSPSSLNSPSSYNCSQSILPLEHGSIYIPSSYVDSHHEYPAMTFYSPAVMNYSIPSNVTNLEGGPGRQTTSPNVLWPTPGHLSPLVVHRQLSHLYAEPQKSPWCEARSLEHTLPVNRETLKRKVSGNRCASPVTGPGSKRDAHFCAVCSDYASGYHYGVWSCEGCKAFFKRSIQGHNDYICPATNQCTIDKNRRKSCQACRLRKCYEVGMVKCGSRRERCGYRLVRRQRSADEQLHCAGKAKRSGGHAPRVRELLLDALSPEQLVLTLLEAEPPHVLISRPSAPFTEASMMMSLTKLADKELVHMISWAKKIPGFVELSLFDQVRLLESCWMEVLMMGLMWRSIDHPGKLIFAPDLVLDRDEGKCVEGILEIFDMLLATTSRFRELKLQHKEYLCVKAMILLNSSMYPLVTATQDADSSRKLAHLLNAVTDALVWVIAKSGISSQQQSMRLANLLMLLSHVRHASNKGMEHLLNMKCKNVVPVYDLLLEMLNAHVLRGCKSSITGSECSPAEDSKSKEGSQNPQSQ
How it was run: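 Beta-lactamase reporter readout: fluorescence of LiveBLAzer B/G FRET substrate after 2 h at room temperature, following 16 h compound treatment of ER-beta-UAS-bla HEK293T cells at 37C in 2% charcoal-stripped FBS medium.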

[14] = qHTS assay to identify small molecule agonists of the androgen receptor (AR) signaling pathway in the presence of an antagonist - cell viability counter screen (AID 1259379);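 further: MDA-kb2 human breast cancer cells carrying an MMTV luciferase reporter; series mostly up to about 92 µM; nearly all actives have a fitted effect of over 25% in size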
How it was run: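 Cytotoxicity counter-screen run in the same wells as the nilutamide-challenged (3.0 µM final) AR agonist assay in MDA-kb2 cells. Compounds tested at 15 concentrations for 16 h, 37 °C without CO2; CellTiter-Fluor fluorescence read.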

[15] = qHTS assay to identify small molecule agonists of the estrogen receptor beta (ER-beta) signaling pathway - cell viability counter screen (AID 1259380); further: nearly all actives have a fitted effect of over 30% in size; further: potency means the concentration at half of the fitted maximal effect
How it was run: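 Cell viability counter screen: CellTiter-Glo luminescence (30 min, room temperature) measured in the same wells as the beta-lactamase readout, after 16 hr compound exposure at 37C of ER-beta-bla HEK293T cells in 2% charcoal-stripped FBS medium.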

[16] = biological target: Estrogen receptor (Homo sapiens) (UniProt P03372); test: qHTS assay to identify small molecule antagonists of the estrogen receptor alpha (ER-alpha) signaling pathway using the BG1 cell line in the presence of 0.1 nM 17-beta-estradiol (AID 1259244); further: nearly all actives have a fitted effect of over 50% in size
Chain of Estrogen receptor (Homo sapiens) (P03372 whole entry, looked up): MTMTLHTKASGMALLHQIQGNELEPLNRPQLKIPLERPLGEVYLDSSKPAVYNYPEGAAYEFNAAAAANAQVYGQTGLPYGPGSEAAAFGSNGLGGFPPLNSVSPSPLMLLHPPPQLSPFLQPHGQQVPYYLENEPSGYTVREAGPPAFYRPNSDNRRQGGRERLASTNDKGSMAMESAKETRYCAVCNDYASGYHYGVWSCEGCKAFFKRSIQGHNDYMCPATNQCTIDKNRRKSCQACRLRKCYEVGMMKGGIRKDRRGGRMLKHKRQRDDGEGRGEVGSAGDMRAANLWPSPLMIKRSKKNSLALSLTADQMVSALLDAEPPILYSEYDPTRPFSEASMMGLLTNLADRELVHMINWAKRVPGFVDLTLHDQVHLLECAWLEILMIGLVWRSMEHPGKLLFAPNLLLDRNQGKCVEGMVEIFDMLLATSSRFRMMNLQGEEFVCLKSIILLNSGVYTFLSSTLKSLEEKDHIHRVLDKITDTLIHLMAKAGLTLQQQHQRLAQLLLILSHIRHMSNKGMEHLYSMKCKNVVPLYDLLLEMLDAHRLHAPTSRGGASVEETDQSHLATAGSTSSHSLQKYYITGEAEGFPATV
How it was run: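 Luciferase luminescence (ONE-Glo, 30 min at room temperature) was read after 22 hr at 37C exposure to compounds plus 17beta-estradiol at 0.1 nM final. Cells were VM7Luc4E2 with endogenous ER-alpha and an ERE-driven luciferase, pre-cultured 5 days in hormone-depleted medium.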

[17] = qHTS assay to identify small molecule HDAC inhibitors (AID 1259364); further: nearly all actives have a fitted effect of over 45% in size; further: potency means the concentration at half of the fitted maximal effect
How it was run: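 Luminescence read after 30 min room-temperature HDAC-Glo incubation measures cellular class I/II HDAC activity. Compounds were applied for 2 hr at 37 C to HCT-116 wild-type cells seeded the day before.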

[18] = biological target: Estrogen receptor beta (Homo sapiens) (UniProt Q92731); test: qHTS assay to identify small molecule antagonists of the estrogen receptor beta (ER-beta) signaling pathway (AID 1259378; active means well fitted inhibition curve with a large enough effect in the signal ratio in the repeat runs, not every such curve was filed as active; the % refers to the signal ratio)
How it was run: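 Antagonist mode: compounds added to beta-lactamase reporter HEK293T ER-beta-UAS cells stimulated with E2 (1nM final), 16 hr at 37C. LiveBLAzer B/G FRET substrate, 2 hours room temperature, fluorescence read-out.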

Measured: Potency

CCC(C)(CC)c1cc(NC(=O)c2c(OC)cccc2OC)on1
active: [12] 6.88 µM
not listed: [16] | [17] | [18]
inactive: all other assays above

CC(C)=C[C@@H]1[C@@H](C(=O)OCc2coc(Cc3ccccc3)c2)C1(C)C
not listed: [12] | [13] | [17] | [18]
inactive: all other assays above

O=S(=O)(c1ccc(Cl)cc1)c1cc(Cl)c(Cl)cc1Cl
not listed: [9] | [12] | [16]
inactive: all other assays above

Nc1c(Cl)c(Cl)nc(C(=O)O)c1Cl
not listed: [9] | [17]
inactive: all other assays above

CCc1cccc(C)c1N(C(=O)CCl)C(C)COC (stereo not given)
not listed: [9] | [16] | [18]
inactive: all other assays above

C[C@]12CC[C@H]3[C@@H](CC[C@@]45O[C@@H]4C(O)=C(C#N)C[C@]35C)[C@@H]1CC[C@@H]2O
active: [12] 27.3 µM and 13.3 µM
not listed: [13] | [16] | [17]
inactive: all other assays above

CCOC(=O)c1ccccc1C(=O)OCC
not listed: [13] | [17] | [18]
inactive: all other assays above

CC(C)C#N
not listed: [13] | [16] | [18]
inactive: all other assays above

CC(C#N)CCC#N (stereo not given)
not listed: [2] | [9]
inactive: all other assays above

C=CCO
28.5 µM (active) and inactive: [17]
inactive and 27.5 µM (active): [5]
not listed: [2] | [3] | [9] | [13] | [16] | [18]
inactive: all other assays above

CC(Oc1ccc(Cl)cc1Cl)C(=O)O (stereo not given)
not listed: [2] | [9] | [13] | [18]
inactive: all other assays above

c1ccc2c(c1)oc1ccccc12
not listed: [2] | [16]
inactive: all other assays above

Cc1ccc(N)cc1N
not listed: [2] | [9] | [11]
inactive: all other assays above

CC(C)(C)C(O)(CCc1ccc(Cl)cc1)Cn1cncn1 (stereo not given)
active: [1] 49.6 µM and 54.9 µM
not listed: [2] | [12] | [13] | [15] | [16] | [18]
inactive: all other assays above

OCCN(CCO)CCO
not listed: [2] | [9] | [13] | [16] | [18]
inactive: all other assays above

CC(C)(C)OOC(=O)c1ccccc1
61.2 µM (active) and inactive: [13]
not listed: [2] | [16]
inactive: all other assays above

Oc1ccccc1Cl
not listed: [2] | [13] | [16] | [18]
inactive: all other assays above

CCNc1nc(NC(C)(C)C)nc(SC)n1
active: [1] 43.1 µM | [12] 1.7 µM and 6.11 µM
not listed: [2] | [9] | [17]
inactive: all other assays above

CN=C=S
active: [12] 2.19 µM
not listed: [2] | [13] | [18]
inactive: all other assays above

Cc1cc(Cl)ccc1O
active: [12] 2.65 µM
not listed: [2] | [9] | [16] | [17]
inactive: all other assays above

CC(C)(C)OOC(C)(C)C
not listed: [2]
inactive: all other assays above

Clc1ccccc1Cl
not listed: [2] | [16]
inactive: all other assays above

CN(C)[C@@H]1C(=O)C(C(N)=O)=C(O)[C@@]2(O)C(=O)C3=C(O)c4c(O)cccc4[C@@](C)(O)[C@H]3C[C@@H]12
not listed: [2] | [16] | [17]
inactive: all other assays above

COc1ccc2c3c1O[C@H]1[C@@H](O)C=C[C@H]4[C@@H](C2)N(C)CC[C@@]341
26.9 µM (active) and inactive: [10]
active: [12] 2.69 µM
21.3 µM (active) and inactive: [9]
48.2 µM (active) and inactive: [1]
not listed: [2] | [13] | [17] | [18]
inactive: all other assays above

COC(=O)c1ccccc1C(=O)OC
not listed: [2] | [9]
inactive: all other assays above

OC(O)C(Cl)(Cl)Cl
not listed: [2] | [9] | [16]
inactive: all other assays above

CC(=O)C=C(C)C
not listed: [2] | [9] | [12] | [13] | [17] | [18]
inactive: all other assays above

ClCCBr
not listed: [2] | [9]
inactive: all other assays above

O=[N+]([O-])c1ccc(Oc2ccc(Cl)cc2Cl)cc1
61.4 µM (active) and inactive: [13]
not listed: [1] | [2] | [16]
inactive: all other assays above

Cc1ccccc1O
not listed: [2] | [9] | [17]
inactive: all other assays above

CC1OC(C)OC(C)O1 (stereo not given)
not listed: [2] | [16]
inactive: all other assays above

c1ccc2c(c1)Oc1ccccc1O2
not listed: [2] | [9] | [13] | [16] | [18]
inactive: all other assays above

C1CC2OC2CC1C1CO1 (stereo not given)
not listed: [2] | [9]
inactive: all other assays above

CN(C)N=O
not listed: [2] | [16] | [17]
inactive: all other assays above

CCN(CC)CCO
not listed: [2] | [16]
inactive: all other assays above

CCC[N+](=O)[O-]
8.48 µM (active) and inactive: [15]
not listed: [2] | [6] | [9] | [16]
inactive: all other assays above

CC(C)C1(C)N=C(c2nc3ccccc3cc2C(=O)O)NC1=O (stereo not given)
not listed: [2]
inactive: all other assays above
